In ChEMBL document CHEMBL1961873, “Compounds: GSK PKIS; Assays: Nanosyn kinase panel” (2012) one finds inhibition data, which are given here for 1 compound.

Experiment [1] concerns the target T1, Inhibitor of nuclear factor kappa-B kinase subunit epsilon (Homo sapiens) (UniProt Q14164).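 Further: reported values are averaged percent inhibition figures against human IKKε.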
T1 sequence (whole entry): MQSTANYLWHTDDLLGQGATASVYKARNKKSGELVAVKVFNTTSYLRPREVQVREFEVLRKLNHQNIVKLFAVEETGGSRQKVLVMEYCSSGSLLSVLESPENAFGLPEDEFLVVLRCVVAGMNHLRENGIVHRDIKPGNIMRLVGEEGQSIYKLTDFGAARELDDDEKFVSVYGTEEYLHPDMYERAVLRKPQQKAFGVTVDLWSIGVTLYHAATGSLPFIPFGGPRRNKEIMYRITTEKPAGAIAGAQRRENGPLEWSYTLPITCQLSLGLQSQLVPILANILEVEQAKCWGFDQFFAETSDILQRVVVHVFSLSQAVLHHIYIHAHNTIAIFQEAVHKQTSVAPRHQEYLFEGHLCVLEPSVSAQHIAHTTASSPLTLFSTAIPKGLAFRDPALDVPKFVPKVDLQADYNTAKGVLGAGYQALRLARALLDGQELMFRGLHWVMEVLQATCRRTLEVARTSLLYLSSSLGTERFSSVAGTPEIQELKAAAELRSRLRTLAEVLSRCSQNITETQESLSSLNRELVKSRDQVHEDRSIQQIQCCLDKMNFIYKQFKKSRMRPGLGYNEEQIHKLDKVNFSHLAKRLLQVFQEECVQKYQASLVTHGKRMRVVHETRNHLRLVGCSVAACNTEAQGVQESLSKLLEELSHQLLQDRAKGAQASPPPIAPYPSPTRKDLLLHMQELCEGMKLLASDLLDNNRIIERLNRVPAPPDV
The conditions noted are these: at 1 µM.

The target in experiment [2] is T2, Serine/threonine-protein kinase Nek1 (Homo sapiens) (UniProt Q96PY6).
T2 sequence (whole entry): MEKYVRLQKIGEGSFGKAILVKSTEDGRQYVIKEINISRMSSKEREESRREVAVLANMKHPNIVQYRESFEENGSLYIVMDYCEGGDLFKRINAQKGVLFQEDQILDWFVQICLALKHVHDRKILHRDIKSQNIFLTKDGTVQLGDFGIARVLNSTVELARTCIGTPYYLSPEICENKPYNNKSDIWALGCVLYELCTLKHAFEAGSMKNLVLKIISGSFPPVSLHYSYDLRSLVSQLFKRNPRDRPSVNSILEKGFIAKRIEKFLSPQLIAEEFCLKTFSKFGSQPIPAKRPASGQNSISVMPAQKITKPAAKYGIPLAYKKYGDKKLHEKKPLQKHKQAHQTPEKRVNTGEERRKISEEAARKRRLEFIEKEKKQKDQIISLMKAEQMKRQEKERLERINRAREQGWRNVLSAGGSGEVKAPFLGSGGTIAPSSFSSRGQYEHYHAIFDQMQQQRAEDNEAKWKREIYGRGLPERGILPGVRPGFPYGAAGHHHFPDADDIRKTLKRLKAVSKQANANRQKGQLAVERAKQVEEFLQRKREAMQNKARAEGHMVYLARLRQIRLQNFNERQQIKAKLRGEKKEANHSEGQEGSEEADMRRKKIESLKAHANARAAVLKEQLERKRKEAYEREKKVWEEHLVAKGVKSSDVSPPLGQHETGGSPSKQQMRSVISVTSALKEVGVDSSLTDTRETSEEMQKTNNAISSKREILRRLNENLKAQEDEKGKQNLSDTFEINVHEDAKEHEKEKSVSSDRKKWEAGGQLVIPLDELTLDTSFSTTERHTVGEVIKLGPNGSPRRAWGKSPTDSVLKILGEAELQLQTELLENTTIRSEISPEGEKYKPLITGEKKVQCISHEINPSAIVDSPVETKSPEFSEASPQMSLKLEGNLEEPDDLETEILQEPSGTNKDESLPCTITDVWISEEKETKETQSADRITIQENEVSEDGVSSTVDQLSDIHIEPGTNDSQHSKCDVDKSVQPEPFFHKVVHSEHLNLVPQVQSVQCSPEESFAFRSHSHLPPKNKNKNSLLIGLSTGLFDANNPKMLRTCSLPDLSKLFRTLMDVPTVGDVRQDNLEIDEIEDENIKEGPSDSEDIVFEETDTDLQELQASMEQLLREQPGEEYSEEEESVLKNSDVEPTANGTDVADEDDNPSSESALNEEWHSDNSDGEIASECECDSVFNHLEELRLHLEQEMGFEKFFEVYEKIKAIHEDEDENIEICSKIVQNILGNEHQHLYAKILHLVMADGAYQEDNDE
To be noted: at 0.1 µM.

Experiment [3] concerns the target T2, Serine/threonine-protein kinase Nek1 (Homo sapiens). The conditions noted are these: at 1 µM.
The target in experiment [4] is T3, Serine/threonine-protein kinase Nek2 (Homo sapiens) (UniProt P51955).
T3 sequence (whole entry): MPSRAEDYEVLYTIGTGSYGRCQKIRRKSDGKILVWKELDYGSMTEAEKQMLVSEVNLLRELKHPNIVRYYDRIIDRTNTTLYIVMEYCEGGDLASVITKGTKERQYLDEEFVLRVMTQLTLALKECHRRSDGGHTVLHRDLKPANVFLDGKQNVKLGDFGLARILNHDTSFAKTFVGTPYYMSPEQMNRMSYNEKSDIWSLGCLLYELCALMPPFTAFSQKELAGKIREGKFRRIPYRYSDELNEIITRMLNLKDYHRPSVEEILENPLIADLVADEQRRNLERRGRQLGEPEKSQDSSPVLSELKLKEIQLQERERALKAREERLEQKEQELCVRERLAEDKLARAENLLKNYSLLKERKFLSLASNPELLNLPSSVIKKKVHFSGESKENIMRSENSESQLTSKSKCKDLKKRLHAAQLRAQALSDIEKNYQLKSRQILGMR
To be noted: at 0.1 µM.

For experiment [5], the target named is T3, Serine/threonine-protein kinase Nek2 (Homo sapiens). To be noted: at 1 µM.
For experiment [6], the target named is Serine/threonine-protein kinase Nek6 (Homo sapiens) (UniProt Q9HC98). The conditions noted are these: at 0.1 µM.
Experiment [7] has the same target. To be noted: at 1 µM.
The target of experiment [8] is Serine/threonine-protein kinase Nek7 (Homo sapiens) (UniProt Q8TDX7). To be noted: at 0.1 µM.
Experiment [9] shares this target. To be noted: at 1 µM.
For experiment [10], the target named is T4, Serine/threonine-protein kinase Nek9 (Homo sapiens) (UniProt Q8TD19).
T4 sequence (whole entry): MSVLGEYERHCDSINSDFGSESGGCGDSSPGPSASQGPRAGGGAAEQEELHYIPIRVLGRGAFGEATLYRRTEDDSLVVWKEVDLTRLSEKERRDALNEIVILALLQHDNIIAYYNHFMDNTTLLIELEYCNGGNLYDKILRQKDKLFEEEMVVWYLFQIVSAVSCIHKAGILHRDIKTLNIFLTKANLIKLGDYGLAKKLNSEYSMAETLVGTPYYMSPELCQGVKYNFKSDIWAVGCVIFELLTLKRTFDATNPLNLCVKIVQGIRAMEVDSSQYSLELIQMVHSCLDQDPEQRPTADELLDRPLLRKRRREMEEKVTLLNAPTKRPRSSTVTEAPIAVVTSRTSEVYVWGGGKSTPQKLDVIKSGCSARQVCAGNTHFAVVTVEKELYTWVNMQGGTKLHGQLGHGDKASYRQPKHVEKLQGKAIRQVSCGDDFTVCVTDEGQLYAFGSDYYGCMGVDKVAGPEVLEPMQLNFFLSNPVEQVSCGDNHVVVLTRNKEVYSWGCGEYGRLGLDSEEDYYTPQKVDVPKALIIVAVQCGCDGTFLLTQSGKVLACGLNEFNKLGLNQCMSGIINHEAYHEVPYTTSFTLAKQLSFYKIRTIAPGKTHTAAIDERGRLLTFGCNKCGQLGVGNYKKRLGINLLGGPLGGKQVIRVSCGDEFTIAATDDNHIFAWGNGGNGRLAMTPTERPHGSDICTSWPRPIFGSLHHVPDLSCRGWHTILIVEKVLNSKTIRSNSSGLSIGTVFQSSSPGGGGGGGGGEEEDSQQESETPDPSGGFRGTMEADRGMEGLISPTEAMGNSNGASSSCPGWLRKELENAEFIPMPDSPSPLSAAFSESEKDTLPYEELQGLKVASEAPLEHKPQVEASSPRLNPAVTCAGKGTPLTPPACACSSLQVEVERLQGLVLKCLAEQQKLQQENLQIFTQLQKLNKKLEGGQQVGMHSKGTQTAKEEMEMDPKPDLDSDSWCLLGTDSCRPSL
To be noted: at 0.1 µM.

Experiment [11] concerns the target T4, Serine/threonine-protein kinase Nek9 (Homo sapiens). To be noted: at 1 µM.
Experiment [12] has as its target Serine/threonine-protein kinase PLK1 (Homo sapiens) (UniProt P53350). To be noted: at 0.1 µM.
The target is the same in experiment [13]. The conditions noted are these: at 1 µM.
For experiment [14], the target named is T5, Dual specificity protein kinase TTK (Homo sapiens) (UniProt P33981).
T5 sequence (whole entry): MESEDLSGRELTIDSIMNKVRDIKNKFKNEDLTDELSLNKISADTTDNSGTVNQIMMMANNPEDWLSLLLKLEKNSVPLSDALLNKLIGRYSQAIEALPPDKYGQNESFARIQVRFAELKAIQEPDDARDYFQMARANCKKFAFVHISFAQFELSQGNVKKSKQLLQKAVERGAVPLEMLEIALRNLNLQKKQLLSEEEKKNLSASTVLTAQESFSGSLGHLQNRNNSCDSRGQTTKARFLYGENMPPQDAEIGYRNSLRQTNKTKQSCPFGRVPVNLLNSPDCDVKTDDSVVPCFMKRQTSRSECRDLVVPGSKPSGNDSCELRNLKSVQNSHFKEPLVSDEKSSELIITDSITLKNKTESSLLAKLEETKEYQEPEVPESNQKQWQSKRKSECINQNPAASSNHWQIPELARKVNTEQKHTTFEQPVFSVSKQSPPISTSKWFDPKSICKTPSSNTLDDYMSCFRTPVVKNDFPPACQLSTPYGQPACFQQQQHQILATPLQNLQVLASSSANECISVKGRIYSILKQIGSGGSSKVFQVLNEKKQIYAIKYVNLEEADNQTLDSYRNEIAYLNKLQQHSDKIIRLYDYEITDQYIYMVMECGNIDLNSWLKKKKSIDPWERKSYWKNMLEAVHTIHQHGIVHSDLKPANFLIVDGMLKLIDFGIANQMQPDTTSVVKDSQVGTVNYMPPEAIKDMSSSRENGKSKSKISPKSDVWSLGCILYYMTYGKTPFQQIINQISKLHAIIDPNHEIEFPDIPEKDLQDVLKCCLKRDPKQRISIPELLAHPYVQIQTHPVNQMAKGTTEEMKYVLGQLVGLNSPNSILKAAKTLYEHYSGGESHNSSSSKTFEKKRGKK
The conditions noted are these: at 0.1 µM.

For experiment [15], the system named is T6, Receptor-type tyrosine-protein kinase FLT3 (Homo sapiens), P36888 [D835Y].
T6 sequence (whole entry): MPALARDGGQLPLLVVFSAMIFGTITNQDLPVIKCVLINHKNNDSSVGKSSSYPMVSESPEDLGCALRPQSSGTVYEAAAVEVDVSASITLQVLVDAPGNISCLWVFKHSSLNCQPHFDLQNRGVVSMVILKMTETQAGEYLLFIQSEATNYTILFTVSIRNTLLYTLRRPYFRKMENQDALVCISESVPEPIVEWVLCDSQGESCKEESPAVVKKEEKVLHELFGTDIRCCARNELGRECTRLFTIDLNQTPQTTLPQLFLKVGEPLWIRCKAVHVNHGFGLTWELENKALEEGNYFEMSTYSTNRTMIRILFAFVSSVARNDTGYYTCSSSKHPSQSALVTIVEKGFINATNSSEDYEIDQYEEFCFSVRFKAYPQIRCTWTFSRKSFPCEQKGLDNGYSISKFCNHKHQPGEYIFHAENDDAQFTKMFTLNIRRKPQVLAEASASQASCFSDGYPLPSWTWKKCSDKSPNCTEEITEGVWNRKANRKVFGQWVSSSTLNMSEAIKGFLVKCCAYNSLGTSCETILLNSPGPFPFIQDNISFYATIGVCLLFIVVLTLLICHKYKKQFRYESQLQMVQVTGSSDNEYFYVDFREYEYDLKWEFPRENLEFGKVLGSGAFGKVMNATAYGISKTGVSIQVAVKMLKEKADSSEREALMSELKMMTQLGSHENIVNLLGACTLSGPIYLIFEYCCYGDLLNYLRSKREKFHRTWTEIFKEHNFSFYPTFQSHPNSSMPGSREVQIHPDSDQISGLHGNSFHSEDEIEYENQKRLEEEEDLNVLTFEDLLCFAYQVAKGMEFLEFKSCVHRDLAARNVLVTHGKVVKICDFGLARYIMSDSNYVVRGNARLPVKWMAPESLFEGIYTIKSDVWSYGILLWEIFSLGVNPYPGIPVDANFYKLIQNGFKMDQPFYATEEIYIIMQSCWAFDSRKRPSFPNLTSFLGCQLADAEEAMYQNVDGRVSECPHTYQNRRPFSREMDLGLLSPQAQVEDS
The conditions noted are these: at 1 µM.

The target in experiment [16] is Vascular endothelial growth factor receptor 3 (Homo sapiens) (UniProt P35916). To be noted: at 0.1 µM.
Experiment [17] shares this target. To be noted: at 1 µM.
Experiment [18] addresses Macrophage colony-stimulating factor 1 receptor (Homo sapiens) (UniProt P07333). To be noted: at 0.1 µM.
Experiment [19] shares this target. The conditions noted are these: at 1 µM.
Experiment [20] deals with Tyrosine-protein kinase Fyn (Homo sapiens) (UniProt P06241). To be noted: at 0.1 µM.
Tyrosine-protein kinase Fyn (Homo sapiens), sequence (P06241 2-537 limits assumed): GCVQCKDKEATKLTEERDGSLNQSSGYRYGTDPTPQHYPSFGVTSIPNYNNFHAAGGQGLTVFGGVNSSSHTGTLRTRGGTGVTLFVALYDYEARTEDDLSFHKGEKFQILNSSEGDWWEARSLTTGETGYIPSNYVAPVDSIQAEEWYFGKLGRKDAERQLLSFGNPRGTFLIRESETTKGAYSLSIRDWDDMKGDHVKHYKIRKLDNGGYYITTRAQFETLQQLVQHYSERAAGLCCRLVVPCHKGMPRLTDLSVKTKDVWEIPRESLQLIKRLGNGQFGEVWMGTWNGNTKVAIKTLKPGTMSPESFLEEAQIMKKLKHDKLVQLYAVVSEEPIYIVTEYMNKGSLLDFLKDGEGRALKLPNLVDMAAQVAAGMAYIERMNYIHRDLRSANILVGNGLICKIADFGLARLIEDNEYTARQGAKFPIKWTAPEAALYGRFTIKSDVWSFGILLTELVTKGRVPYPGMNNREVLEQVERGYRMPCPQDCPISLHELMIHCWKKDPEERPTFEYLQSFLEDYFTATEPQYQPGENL

Macrophage colony-stimulating factor 1 receptor (Homo sapiens), sequence (P07333 whole entry): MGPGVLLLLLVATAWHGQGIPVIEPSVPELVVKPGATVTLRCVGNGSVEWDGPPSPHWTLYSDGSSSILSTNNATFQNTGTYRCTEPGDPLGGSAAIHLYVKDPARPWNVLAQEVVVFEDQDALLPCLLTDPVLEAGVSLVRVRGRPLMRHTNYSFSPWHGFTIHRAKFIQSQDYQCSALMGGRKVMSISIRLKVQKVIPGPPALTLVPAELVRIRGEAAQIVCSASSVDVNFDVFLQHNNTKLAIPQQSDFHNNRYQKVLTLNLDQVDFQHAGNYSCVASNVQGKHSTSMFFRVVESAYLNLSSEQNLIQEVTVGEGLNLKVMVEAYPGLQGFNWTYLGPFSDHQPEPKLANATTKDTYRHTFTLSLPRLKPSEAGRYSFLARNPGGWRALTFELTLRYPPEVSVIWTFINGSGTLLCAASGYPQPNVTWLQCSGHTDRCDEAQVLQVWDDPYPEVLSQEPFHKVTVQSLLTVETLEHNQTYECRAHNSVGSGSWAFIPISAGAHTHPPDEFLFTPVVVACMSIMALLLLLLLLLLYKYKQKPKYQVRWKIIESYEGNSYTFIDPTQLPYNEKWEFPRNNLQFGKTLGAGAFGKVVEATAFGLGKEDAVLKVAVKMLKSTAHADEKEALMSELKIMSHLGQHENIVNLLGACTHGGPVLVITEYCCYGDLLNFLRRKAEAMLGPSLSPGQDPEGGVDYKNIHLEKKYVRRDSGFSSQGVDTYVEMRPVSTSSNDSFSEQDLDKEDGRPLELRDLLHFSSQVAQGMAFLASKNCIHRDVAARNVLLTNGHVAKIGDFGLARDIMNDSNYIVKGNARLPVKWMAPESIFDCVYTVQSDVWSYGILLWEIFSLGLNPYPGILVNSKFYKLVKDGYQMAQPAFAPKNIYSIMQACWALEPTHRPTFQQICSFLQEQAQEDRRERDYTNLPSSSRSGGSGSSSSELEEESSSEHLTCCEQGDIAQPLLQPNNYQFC
Serine/threonine-protein kinase Nek7 (Homo sapiens), sequence (Q8TDX7 whole entry, looked up): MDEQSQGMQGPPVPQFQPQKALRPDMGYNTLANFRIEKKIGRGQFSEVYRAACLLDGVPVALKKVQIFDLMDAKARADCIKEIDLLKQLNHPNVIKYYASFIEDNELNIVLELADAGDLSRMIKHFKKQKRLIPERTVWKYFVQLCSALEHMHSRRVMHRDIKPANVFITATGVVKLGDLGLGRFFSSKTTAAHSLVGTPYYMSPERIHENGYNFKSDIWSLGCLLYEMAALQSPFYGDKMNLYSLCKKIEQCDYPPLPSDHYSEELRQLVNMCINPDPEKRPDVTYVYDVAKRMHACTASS
Vascular endothelial growth factor receptor 3 (Homo sapiens), sequence (P35916 whole entry): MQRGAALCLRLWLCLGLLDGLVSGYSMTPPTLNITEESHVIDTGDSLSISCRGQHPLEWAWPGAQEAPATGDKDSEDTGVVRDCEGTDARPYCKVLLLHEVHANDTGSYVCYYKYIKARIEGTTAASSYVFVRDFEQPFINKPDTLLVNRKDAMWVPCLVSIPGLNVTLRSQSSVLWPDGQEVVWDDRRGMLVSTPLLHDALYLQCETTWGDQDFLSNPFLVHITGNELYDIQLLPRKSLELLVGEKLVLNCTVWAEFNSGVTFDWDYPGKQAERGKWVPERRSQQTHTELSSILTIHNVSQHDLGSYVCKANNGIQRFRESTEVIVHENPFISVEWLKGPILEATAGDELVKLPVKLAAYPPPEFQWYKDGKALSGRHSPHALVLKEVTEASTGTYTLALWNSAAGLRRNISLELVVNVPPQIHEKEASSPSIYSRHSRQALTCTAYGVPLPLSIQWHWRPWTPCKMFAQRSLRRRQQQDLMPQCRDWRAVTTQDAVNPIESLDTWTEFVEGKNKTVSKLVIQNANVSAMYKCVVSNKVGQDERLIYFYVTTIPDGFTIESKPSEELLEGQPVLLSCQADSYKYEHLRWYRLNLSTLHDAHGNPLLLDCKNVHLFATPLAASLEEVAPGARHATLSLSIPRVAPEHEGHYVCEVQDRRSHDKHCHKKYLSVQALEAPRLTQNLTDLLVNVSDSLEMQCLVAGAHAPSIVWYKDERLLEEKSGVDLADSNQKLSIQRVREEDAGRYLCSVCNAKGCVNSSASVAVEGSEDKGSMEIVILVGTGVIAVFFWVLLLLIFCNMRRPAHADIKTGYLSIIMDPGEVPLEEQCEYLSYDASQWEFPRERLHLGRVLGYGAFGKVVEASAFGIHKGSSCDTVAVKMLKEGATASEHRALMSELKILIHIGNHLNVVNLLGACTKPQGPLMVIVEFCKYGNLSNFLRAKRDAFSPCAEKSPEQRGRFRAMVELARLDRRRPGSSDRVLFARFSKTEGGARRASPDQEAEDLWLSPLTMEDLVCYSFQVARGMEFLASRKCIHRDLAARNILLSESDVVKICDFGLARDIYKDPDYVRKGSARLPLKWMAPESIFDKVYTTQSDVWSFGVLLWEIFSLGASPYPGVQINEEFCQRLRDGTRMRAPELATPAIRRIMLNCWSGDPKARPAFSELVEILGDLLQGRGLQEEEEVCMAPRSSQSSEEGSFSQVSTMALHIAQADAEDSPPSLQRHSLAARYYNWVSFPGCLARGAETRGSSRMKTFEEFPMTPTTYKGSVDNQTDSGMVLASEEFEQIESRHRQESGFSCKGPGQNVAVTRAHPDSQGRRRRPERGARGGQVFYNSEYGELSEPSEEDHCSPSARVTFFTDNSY
Serine/threonine-protein kinase Nek6 (Homo sapiens), sequence (Q9HC98 whole entry): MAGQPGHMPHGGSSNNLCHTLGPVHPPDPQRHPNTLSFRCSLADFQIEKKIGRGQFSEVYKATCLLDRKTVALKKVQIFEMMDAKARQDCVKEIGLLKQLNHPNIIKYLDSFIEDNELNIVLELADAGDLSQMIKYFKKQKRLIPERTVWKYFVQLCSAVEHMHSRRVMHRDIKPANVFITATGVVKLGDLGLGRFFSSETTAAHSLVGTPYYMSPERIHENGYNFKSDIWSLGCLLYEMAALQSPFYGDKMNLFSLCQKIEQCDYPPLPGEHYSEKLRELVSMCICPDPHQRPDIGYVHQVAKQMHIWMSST
Serine/threonine-protein kinase PLK1 (Homo sapiens), sequence (P53350 whole entry): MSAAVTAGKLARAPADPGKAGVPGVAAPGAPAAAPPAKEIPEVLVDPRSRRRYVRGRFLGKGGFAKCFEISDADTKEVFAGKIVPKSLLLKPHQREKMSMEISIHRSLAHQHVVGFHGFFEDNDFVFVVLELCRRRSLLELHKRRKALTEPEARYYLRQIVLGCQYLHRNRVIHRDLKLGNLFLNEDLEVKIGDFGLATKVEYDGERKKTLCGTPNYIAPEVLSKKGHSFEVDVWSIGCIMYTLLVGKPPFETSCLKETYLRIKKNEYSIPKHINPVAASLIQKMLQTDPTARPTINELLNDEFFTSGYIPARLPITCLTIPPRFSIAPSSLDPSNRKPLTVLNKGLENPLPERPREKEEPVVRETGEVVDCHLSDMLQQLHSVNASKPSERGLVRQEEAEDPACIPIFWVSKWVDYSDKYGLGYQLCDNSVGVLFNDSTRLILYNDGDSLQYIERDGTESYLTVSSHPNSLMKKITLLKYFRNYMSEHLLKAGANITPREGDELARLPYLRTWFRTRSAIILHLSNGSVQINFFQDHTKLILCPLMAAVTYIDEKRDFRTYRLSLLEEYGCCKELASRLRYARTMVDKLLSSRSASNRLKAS

With `O=C1Nc2ccccc2/C1=C/Nc1ccc(-n2cncn2)cc1`, the inhibition in [1] came out at 16.4%; in experiment [2] it was 2.46%; in experiment [3], 5.21%; in experiment [4] it was 4.4%; in experiment [5] it was 4.16%; in [6], 4.59%. Besides, the inhibition stood at 7.54% in experiment [7]; 5.44% in experiment [8]; 4.4% in [9]; 5.79% in experiment [10]; 12.4% in [11]; 4.56% in experiment [12]. Besides, the inhibition came out at 2.82% in [13]; 22.4% in experiment [14]; 45.8% in experiment [15]; 16.8% in [16]; 40.2% in experiment [17]; 6.47% in [18]. Moreover, the inhibition in experiment [19] was 34.5%; in experiment [20] it was 2.68%.
